In the library only some 19% were active in any assay of this set; here they are far more common.
HT1080 IDH1KD tx: HT-1080 IDH1 knockdown cell toxicity (counter line); HT-1080 IDH1 knockdown viability, ATP luminescence, 48 h; actives 2% (n = 360,000); Potency, µM (doses to about 46.1 µM), without a hit: at the top dose activity, negative = toxicity, actives largely listed as cytotoxic;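 note: potency is the fitted concentration of half-maximal effect; 0% = DMSO wells and -100% = cell-free medium wells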
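% activity derives from luminescence (CellTiter-Glo), normalised to DMSO and no-cell wells. HT-1080-IDH1KD cells, 750/well, had 48 h compound exposure at 37 °C.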
DT40 TDP1 no CPT: qHTS for Inhibitors of human tyrosyl-DNA phosphodiesterase 1 (TDP1): qHTS in cells in absence of CPT. actives 15% (n = 420,000). Potency, µM (series often up to 46.2 µM), without a hit: top-dose activity change, negative = growth inhibition, usual class: inhibitors. DT40 Tdp1-/- hTDP1 cells, no CPT, ATP luminescence, 48 h; note: potency is the fitted concentration of half-maximal effect; nearly all actives have a fitted effect of over 55% in size
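A cellular qHTS used chicken DT40 cells lacking endogenous Tdp1 but carrying stably transfected human TDP1. Compounds were applied without camptothecin, and cell growth kinetics were judged by ATP-dependent luminescence after ≥48 hr.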
TDP1 cell CPT: growth inhibition of DT40 Tdp1-/-;hTDP1 cells with camptothecin (screen for TDP1 inhibitors). chicken DT40 Tdp1-/-;hTDP1 cells + 20 nM CPT, ATP luminescence, 48 h. Potency, µM (top dose mostly 46.2 µM), for the others: at the top dose activity change, negative = growth inhibition, hits mostly inhibitors. actives 12% (n = 420,000); note: potency is the fitted concentration of half-maximal effect; nearly all actives have a fitted effect of over 55% in size
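Chicken DT40 Tdp1-/- cells stably complemented with human TDP1 were seeded at 400 cells/well in medium containing 20 nM camptothecin, exposed to pin-transferred compounds, and grown at 37 °C for at least 48 hr. Viability was read as ATP luminescence.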
IL1B secr inh: inhibitors of inflammasome signaling (IL-1 beta secretion); activity change, % at 57.5 µM; actives 4.7% (n = 360,000); THP-1 LPS/ATP IL-1B secretion, AlphaLISA, 16 h; active compounds read low; in the data active = activity change below about -50%; inconclusive = mostly about -30% to -49%
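THP-1 cells pretreated 1 hr with compounds (up to 57.5 uM final), then stimulated with LPS (250 ng/mL final) plus ATP (1.25 mM final); secreted IL-1B measured by AlphaLISA after 16 hr, decreased signal indicating inhibition.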
HT1080-NT tox: kills 2HG-producing HT-1080-NT fibrosarcoma cells; AID 686970; Potency, µM (highest dose often 46.1 µM), for inactives: at the highest dose activity, negative = less viability, most hits filed as cytotoxic; actives 1.6% (n = 360,000); HT-1080-NT fibrosarcoma viability, CellTiter-Glo ATP luminescence, 48 h;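 note: NT is the 2HG producing partner of a matched IDH1 knockdown line; potency is the fitted concentration of half-maximal effect; 0% = DMSO-treated cells and -100% = media-only wells without cells; nearly all actives have a fitted effect of over 55% in size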
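Toxicity toward the 2HG-producing NT line was scored as %Activity, normalised to DMSO and no-cell wells, from CellTiter-Glo luminescence after 48 hours' treatment.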
uPA generation: blocks generation of uPA at the cell surface | cell surface uPA generation assay, qHTS | AID 540303 | Potency, µM (doses to about 38.3 µM), without a hit: at the highest dose activity change, negative = inhibition, actives largely listed as inhibitors | actives 0.31% (n = 330,000); active = well fitted inhibition curve with a large enough effect; inconclusive = small, poorly fitted or top-dose-only effect; inactive = no such curve, though single readings can be large or run the other way; tested in mouse RAW 264.7 cells; note: potency is the fitted concentration of half-maximal effect; nearly all actives have a fitted effect of over 55% in size
* = called active by the depositor; [ ] = remark or other dose. Unless noted, calls come from the whole dose curve; as a rule, active = well fitted curve in the direction sought with a large enough effect; inconclusive = small, poorly fitted or top-dose-only effect, or another doubt; inactive = no such curve, though single readings can be large; an effect the other way counts as inactive or inconclusive. Unless noted, % is set by controls: 0 for no effect and ±100 for the full control effect.

What do the screens show for `C=C(C)Cn1c(N2CCN(c3ccc(OC)cc3)CC2)nc2c1c(=O)n(C)c(=O)n2C`?
HT1080 IDH1KD tx: -17.2%; DT40 TDP1 no CPT: 13µM*; TDP1 cell CPT: 16.4µM*; IL1B secr inh: -10.6; HT1080-NT tox: -15.6%; uPA generation: -4.9%

How did Fc1cccc(Cc2noc(CN3CCOCC3)n2)c1 do in these assays?
HT1080 IDH1KD tx: -0.3%; DT40 TDP1 no CPT: 3.0%; TDP1 cell CPT: -12.0%; IL1B secr inh: -4.6; HT1080-NT tox: 0.0%; uPA generation: 3.3%

Results for COc1ccc(-n2nc(C(=O)NCC(=O)NCc3ccc(F)cc3)c3ccccc3c2=O)cc1 ?
HT1080 IDH1KD tx: -3.5%; DT40 TDP1 no CPT: 18.4µM*; TDP1 cell CPT: -25.6%; IL1B secr inh: -7.9; HT1080-NT tox: -22.2%; uPA generation: -8.2%

Results for CC(C)C(=O)N(c1ccc2oc(=O)sc2c1)S(=O)(=O)c1ccccc1 ?
HT1080 IDH1KD tx: inconclusive; DT40 TDP1 no CPT: inconclusive; TDP1 cell CPT: inconclusive; IL1B secr inh: 2.1; HT1080-NT tox: inconclusive

What do the screens show for `COc1ccc(CCNC(=O)/C(C#N)=C2\N=C(NC(=O)c3ccco3)c3ccccc32)cc1`?
HT1080 IDH1KD tx: 6.2%; DT40 TDP1 no CPT: 16.4µM*; TDP1 cell CPT: inconclusive; IL1B secr inh: 9.4; HT1080-NT tox: inconclusive; uPA generation: -0.2%

How did CC(=O)c1ccc(N2CCN(C(=O)c3cn(C)c(=O)c4c3c3ccccc3n4C)CC2)cc1 do in these assays?
DT40 TDP1 no CPT: 23.1µM*; TDP1 cell CPT: inconclusive

What do the screens show for `Cc1ccc(-n2nc3c(N4CCC(C(=O)NCCc5ccco5)CC4)nnc(C)c3c2C)cc1`?
HT1080 IDH1KD tx: inconclusive; DT40 TDP1 no CPT: inconclusive; TDP1 cell CPT: 20.6µM*; IL1B secr inh: -17.8; HT1080-NT tox: inconclusive; uPA generation: inconclusive

Results for CCCn1cc(S(=O)(=O)c2ccc(Cl)cc2)c(=O)c2cc(OC)ccc21 ?
HT1080 IDH1KD tx: -16.4%; DT40 TDP1 no CPT: 23.1µM*; TDP1 cell CPT: 16.4µM*; IL1B secr inh: -17.4; HT1080-NT tox: 11.9%; uPA generation: 1.1%

How did CC(C)(C)c1ccc(C(=O)N/C(N)=N/c2nc3ccccc3o2)cc1 do in these assays?
HT1080 IDH1KD tx: 9.1%; DT40 TDP1 no CPT: inconclusive; TDP1 cell CPT: inconclusive; IL1B secr inh: 0.0; HT1080-NT tox: 13.6%; uPA generation: 12.4%

How did Cc1ccccc1-c1ocnc1C(=O)Nc1ccccc1NC(=O)c1ccccn1 do in these assays?
HT1080 IDH1KD tx: inconclusive; DT40 TDP1 no CPT: inconclusive; TDP1 cell CPT: inconclusive; IL1B secr inh: -3.1; HT1080-NT tox: 3.66µM*; uPA generation: 1.6%

What do the screens show for `O=C(CSc1nc(Nc2ccccc2)nc(N2CCOCC2)n1)N1CCc2ccccc21`?
HT1080 IDH1KD tx: -5.0%; DT40 TDP1 no CPT: 18.4µM*; TDP1 cell CPT: inconclusive; IL1B secr inh: 2.2; HT1080-NT tox: -6.0%; uPA generation: 12.5%

How did CC(NC(=O)CSc1ncn[nH]1)c1ccc(Cl)cc1Cl (configuration not stated) do in these assays?
HT1080 IDH1KD tx: 0.4%; DT40 TDP1 no CPT: -2.6%; TDP1 cell CPT: -11.9%; IL1B secr inh: -28.0; HT1080-NT tox: -13.0%; uPA generation: -8.3%

How did COc1ccc2c(c1)[nH]c1c(N3CCN(Cc4ccc5c(c4)OCO5)CC3)ncnc12 do in these assays?
HT1080 IDH1KD tx: inconclusive; DT40 TDP1 no CPT: 1.64µM*; TDP1 cell CPT: 2.31µM*; IL1B secr inh: -104.8*; HT1080-NT tox: -18.9%; uPA generation: -9.2%

How did O=[N+]([O-])c1cccc(COc2ccccc2CN2CCCC2)c1 do in these assays?
HT1080 IDH1KD tx: 5.8%; DT40 TDP1 no CPT: -23.7%; TDP1 cell CPT: -22.1%; IL1B secr inh: 1.2; HT1080-NT tox: 0.2%; uPA generation: -10.8%

From PubChem
